# Screens deposited in PubChem by National Center for Advancing Translational Sciences (NCATS).
# Shown are actives, neighbours in structure and some others; about 5.7% of the full set was active somewhere.
# HP1b chromo inh = HP1-beta chromodomain-methylated histone interaction inhibition | AlphaScreen HP1-beta / biotin-H3K9me3 peptide binding | Potency, µM (top dose mostly 114 µM), for inactives: at the top dose activity change, negative = inhibition, hits mostly inhibitors | hit rate 0.56% among 390,000; also: potency is read from the fitted curve at half-maximal effect; nearly all actives have a fitted effect of over 70% in size
#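 Compound inhibition of the preformed complex between 50 nM HP1-beta and 50 nM biotinylated H3K9me3 peptide was read by AlphaScreen. Buffer was PBS pH 7.4 with 0.01% Tween-20. Incubations ran 30 min at room temperature, with 10 ug/mL donor/acceptor beads.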
# JMJD2E inh = inhibitors of human JMJD2E histone demethylase | B2RXH2 | JMJD2E catalytic domain, FDH-coupled NADH fluorescence (FDH is formaldehyde dehydrogenase) | Potency, µM (top dose mostly 57.1 µM), for inactives: at the highest dose activity change, negative = inhibition, hits mostly inhibitors | hit rate 1.6% among 230,000 | AID 2147; active = well fitted inhibition curve with a large enough effect, not every such curve was filed as active; inconclusive = small, poorly fitted or top-dose-only effect, or another doubt; inactive = no such curve, though single readings can be large or run the other way;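 also: potency is read from the fitted curve at half-maximal effect; 0% = wells with enzyme and -100% = buffer wells without enzyme; nearly all actives have a fitted effect of over 50% in size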
# BAZ2B inh = BAZ2B (human) inhibition. Potency, µM (top dose mostly 114 µM), without a hit: at the top dose activity change, negative = inhibition, actives largely listed as inhibitors. AID 504333. AlphaScreen BAZ2B-H3K14Ac peptide displacement. hit rate 4.4% among 360,000; also: potency is read from the fitted curve at half-maximal effect; % is scaled to controls: 0 for no effect and ±100 for the full control effect; nearly all actives have a fitted effect of over 60% in size
#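 AlphaScreen luminescence quantifies BAZ2B engagement of H3K14Ac peptide; the protein and biotinylated peptide are both at 50 nM final, buffer PBS pH 7.4 with 0.01% Tween-20, all steps at room temperature.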
# PI5P4K alpha inh = inhibitors of human PI5P4K alpha | P48426 | PI5P4Kalpha enzyme, ADP-Glo luminescence, 60 min; stronger effect = lower value | max response, % | hit rate 1.2% among 330,000 | AID 652105; active = max response of -50% or lower; inconclusive = between -30% and -50%; inactive = -30% or higher; also: value at the top dose of about 77 µM; % is scaled to controls: 0 for no effect and ±100 for the full control effect
#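 Enzyme plus substrate dispensed, test compounds pinned in, then ATP (5 microM final) added. After 60 min at RT, ADP-Glo reagent 1 for 45 min and reagent 2 for 30 min preceded luminescence imaging.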
# L3MBTL1 inh = L3MBTL1 (human) inhibition | Q9Y468 | AlphaScreen L3MBTL1–H3K9me1 peptide binding | Potency, µM (titrated, usually from 57.1 µM), for the others: at the highest dose activity, negative = inhibition, usual class: inhibitors | hit rate 0.66% among 230,000 | AID 485360; also: potency is read from the fitted curve at half-maximal effect; % is scaled to controls: 0 for no effect and ±100 for the full control effect; nearly all actives have a fitted effect of over 60% in size
#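 AlphaScreen assay: L3MBTL1 (50 nM final) was preincubated 30 min at room temperature with biotinylated H3(1-15)K9me1 peptide (75 nM final), then 30 min with library compounds; streptavidin donor and nickel chelate acceptor beads (10 ug/mL final) added, 30 min dark.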
# JMJD2A Tudor inh = blocks the human JMJD2A Tudor domain; O75164; AlphaScreen JMJD2A-Tudor / H3K4me3 peptide binding; Potency, µM (highest dose often 114 µM), without a hit: top-dose activity change, negative = inhibition, actives largely listed as inhibitors; hit rate 4.4% among 390,000; also: potency is read from the fitted curve at half-maximal effect; % is scaled to controls: 0 for no effect and ±100 for the full control effect; nearly all actives have a fitted effect of over 50% in size
# Target sequence (O75164 whole entry, looked up, the tested form may be a part): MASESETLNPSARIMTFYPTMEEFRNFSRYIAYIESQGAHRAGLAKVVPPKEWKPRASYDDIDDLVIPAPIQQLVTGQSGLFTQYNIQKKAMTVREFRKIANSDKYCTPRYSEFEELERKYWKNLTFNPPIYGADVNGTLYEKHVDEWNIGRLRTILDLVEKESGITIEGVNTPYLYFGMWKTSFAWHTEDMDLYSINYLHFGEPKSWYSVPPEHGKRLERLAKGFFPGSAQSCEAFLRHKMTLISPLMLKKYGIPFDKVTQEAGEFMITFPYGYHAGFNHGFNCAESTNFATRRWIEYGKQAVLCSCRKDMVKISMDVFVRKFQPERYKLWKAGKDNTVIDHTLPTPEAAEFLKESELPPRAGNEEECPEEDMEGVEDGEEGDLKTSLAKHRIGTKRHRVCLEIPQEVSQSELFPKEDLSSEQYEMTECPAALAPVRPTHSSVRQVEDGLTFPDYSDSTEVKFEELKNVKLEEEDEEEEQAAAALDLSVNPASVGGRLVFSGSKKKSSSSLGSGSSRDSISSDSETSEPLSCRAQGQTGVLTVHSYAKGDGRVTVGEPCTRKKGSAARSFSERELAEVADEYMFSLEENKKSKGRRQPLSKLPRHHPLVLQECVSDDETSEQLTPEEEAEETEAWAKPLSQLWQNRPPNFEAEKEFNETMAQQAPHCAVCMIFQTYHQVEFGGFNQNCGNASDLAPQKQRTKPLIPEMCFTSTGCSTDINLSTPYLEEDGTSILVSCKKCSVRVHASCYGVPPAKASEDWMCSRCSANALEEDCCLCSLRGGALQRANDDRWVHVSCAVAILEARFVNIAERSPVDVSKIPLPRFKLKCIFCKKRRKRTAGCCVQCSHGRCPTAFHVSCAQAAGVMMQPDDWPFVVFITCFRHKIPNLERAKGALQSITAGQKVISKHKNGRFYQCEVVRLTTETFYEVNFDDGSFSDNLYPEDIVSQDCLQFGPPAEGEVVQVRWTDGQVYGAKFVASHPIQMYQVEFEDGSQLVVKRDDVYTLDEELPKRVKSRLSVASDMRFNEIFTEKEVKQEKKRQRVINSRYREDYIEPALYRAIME
# Numbers without * were called inactive; u = inconclusive; x = not tested or not shown; ! = not active in a repeat; [ ] = another dose, or the depositor's remark. Unless noted, calls follow the shape of the dose curve; as a rule, active = well fitted inhibition curve with a large enough effect; inconclusive = small, poorly fitted or top-dose-only effect; inactive = no such curve, though single readings can be large or run the other way.
SMILES,HP1b chromo inh,JMJD2E inh,BAZ2B inh,PI5P4K alpha inh,L3MBTL1 inh,JMJD2A Tudor inh
COc1ccccc1OCCCOc1c(C)cc(C)cc1Br,177%,4%,151%,20,43%,87%
C#CCOCCOCCOCCNc1nc(N2CCN(C(=O)[C@H](CCCCN)n3cc(CN)nn3)CC2)nc(N2CCN(C(=O)[C@H](CCCCN)n3cc([C@@H](N)[C@H](C)CC)nn3)CC2)n1,29%,x,x,2,9%,-35%
CC1CCc2c(sc3ncnc(SCC(=O)Nc4ccc(C(=O)O)cc4)c23)C1 (stereo unspecified),15%,x,-22%,-67*,x,-2%
CC(=O)Nc1cccc(NC(=O)CSc2nnc(Cc3cccn3C)n2CCc2ccccc2)c1,1%,1%,-37%,x,-13%,-16%
C/C=C\C=C/C(=O)Nc1cccc(C2=NOC3(C2)C[C@@H](C(N)=O)N(C(=O)CCCCC)C3)c1 (stereo partly specified),u,5%,-4%,-67*,x,79µM*
CCN1CCCc2cc(CN(CCN3CCOCC3)C(=O)Nc3ccc(C)c(C)c3)ccc21,u,u,45µM*,25,x,28µM*
CC(=O)Nc1ccc(S(=O)(=O)Oc2cccc(/C=C3\SC(N)=NC3=O)c2)cc1,-1%,-3%,-31%,u,x,25µM*
Nc1cccc2c1C(=O)c1ccc(Cl)cc1C2=O,u,x,x,3,x,14µM*
CCCCC1C(=O)N(c2ccccc2)N(c2ccccc2)C1=O,52%,-9%,-37%,-3,u,-15%
CC(=O)c1sc(N/N=C\c2ccccc2O)nc1C,0%,28µM*,-8%,-21,9%,-21%
NNc1cc([N+](=O)[O-])cc2c1C(=O)N(Cc1ccccc1)S2=O (stereo unspecified),-2%,-4%,u,-66*,-18%,56µM*
COc1cc(CNCCSc2nnnn2C)ccc1OCc1ccc(C)cc1,36%,x,u,x,x,-7%
CCc1ccc2[nH]c(C(=O)Nc3ccc4c(c3)OCO4)cc2c1,-17%,u,-33%,-13,-14%,u
COc1ccc(CN2CCSCC2)c(OC)c1C,u,x,79µM*,-1,-1%,4µM*
CN(C)CCCN(C(=O)c1ccc(S(=O)(=O)N(C)Cc2ccccc2)cc1)c1nc2c(F)cccc2s1,-10%,x,u,3,x,u
CCCCN(C)C(=O)C1CCN(Cc2cccnc2)CC1,u,x,79µM*,-6,-8%,28µM*
CCS(=O)(=O)C1=NSC2=NC(=O)/C(=C\c3ccc(OS(=O)(=O)c4ccccc4)c(OC)c3)C(=N)N21,-5%[57 µM],x,50µM*,-67*,x,56µM*
Cn1c(-c2ccc(F)cc2)cnc1SCC(=O)N1CCCCC1,45%,-3%,-6%,7,-11%,-16%
CC(C)CN1CCC(C(=O)N2CCN(c3ccccc3F)CC2)CC1,u,u,u,1,5%,22µM*
CCOc1ccc(NC(=S)N(Cc2ccc(N(C)C)cc2)Cc2ccco2)cc1,u,2%,35µM*,18,u,16µM*
COc1ccccc1OCCCCN1CCCCC1,10%,x,-35%,-1,-8%,-9%
Cc1ccccc1NS(=O)(=O)c1nnc(NC(=O)c2ccccc2C)s1,25%,x,28µM*!,4,x,u
CCCCN(CCCNC(=O)c1cc(Nc2ccc(OC)cc2)nc2ccccc12)Cc1ccccc1,6%,x,x,x,x,-18%
CC(C)c1ccc(S(=O)(=O)c2nnn3c2nc(N2CCOCC2)c2sccc23)cc1,86%,x,-3%,x,x,1%
CC(C)CN1C(=O)c2ccc(C(=O)Nc3ccc(O)cc3C(=O)O)cc2C1=O,-6%,x,u,1,x,-25%
SMILES,HP1b chromo inh,JMJD2E inh,BAZ2B inh,PI5P4K alpha inh,L3MBTL1 inh,JMJD2A Tudor inh
CC(C)Nc1nc(C#N)nc(Nc2ccccc2)n1,x,x,x,x,x,-16%
Cc1ccnc(NC(c2ccccc2O)c2oc(CO)cc(=O)c2O)c1 (stereo unspecified),1%,u,u,-19,x,-17%
CCOc1ccc(-c2c(=O)n(O)c3ccccc3[n+]2[O-])cc1,4%,x,56µM*,-9,x,79µM*
Cc1cccc(CN2CCN(c3ccccn3)CC2)c1,u,x,x,0,x,3.2µM*
COC(=O)c1ccncc1N,26%,u,-24%,3,-6%[11.4 µM],3%
O=C(N/N=C/c1ccc(O)cc1O)/C(=C/c1ccccc1)CCO,12%,16µM*,-39%,-5,-8%,79µM*
CCOc1ccccc1NC(=O)Cn1cnc2c1c(=O)n(C)c(=O)n2C,15%,x,0%,x,x,-20%
COC(=O)Cn1c(=O)c2cccn2c2cccnc21,18%,x,-3%,x,x,-9%
CCOC(=O)c1c(CC(C)C)csc1NC(=O)COC(=O)c1cnc(C)cn1,x,x,x,-6,x,x
CCCN1Cc2cccc(C(=O)Nc3ccccc3F)c2C1=O,22%,x,8%,x,x,-3%
Cc1cccc(N2CCN(CC(=O)Nc3ccccc3[N+](=O)[O-])CC2)c1C,1%,-5%,-5%,x,-13%,-18%
CCCNC(=O)C1(C)CCN(C(=O)c2ccccc2OC)C1 (stereo unspecified),x,x,x,-11,x,x
COC(=O)C1=C(C)N(CCCC(=O)O)C(=O)NC1c1ccc(-c2ccccc2)cc1 (stereo unspecified),34%,8%,-9%,-75*,2%,3%
O=C1N=c2ccccc2=C1c1sc(NS(=O)(=O)Cc2ccccc2)nc1O,6%,6%,u,-54*,x,u
CCc1ccc(C(=O)/C=C/c2cnn(C)c2C)s1,29%,u,-5%,0,-2%,1%
C/C(=N/NC(=O)c1cnccn1)c1cccs1,29%,4%,u,-9,-9%,25µM*
C(=N\Nc1nn[nH]n1)/c1ccccc1,27%,6%,u,x,x,89µM*
Cc1ccnc(NS(=O)(=O)c2ccc(NC(=O)C3COc4ccccc4O3)cc2)n1 (stereo unspecified),u,-2%,-22%,-29,x,18µM*
